A selection: hits, their analogues and other compounds. The true share with any hit is near 19%.
HT1080 IDH1KD tx: HT-1080 IDH1 knockdown cell toxicity (counter line); 360,000 tested, 2% active; HT-1080 IDH1 knockdown viability, ATP luminescence, 48 h; Potency, µM (highest dose often 46.1 µM), without a hit: top-dose activity, negative = toxicity, usual class: cytotoxic;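 note: potency is the fitted concentration of half-maximal effect; 0% = DMSO wells and -100% = cell-free medium wells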
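Assay cells: HT-1080 with IDH1 knockdown, 750 per well, RPMI/5% FBS. Exposure: 48 h at 37 °C following 2 h pre-incubation. Read: CellTiter-Glo luminescence; fitted concentration-response, curve class assigned.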
DT40 TDP1 CPT: DT40-hTDP1 cell growth loss with CPT; Potency, µM (highest dose often 46.2 µM), for inactives: at the highest dose activity change, negative = growth inhibition, usual class: inhibitors; AID 686979; chicken DT40 Tdp1-/-;hTDP1 cells + 20 nM CPT, ATP luminescence, 48 h; 420,000 tested, 12% active; note: potency is the fitted concentration of half-maximal effect; nearly all actives have a fitted effect of over 55% in size
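Cell growth measured by CellTiter-Glo luminescence after a minimum 48 h, 37 C compound exposure with 20 nM CPT in Tdp1-knockout DT40 cells stably expressing hTDP1, seeded 400/well; qHTS titration format.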
IL-1B inflam inh: inhibitors of inflammasome signaling (IL-1 beta secretion) | THP-1 LPS/ATP IL-1B secretion, AlphaLISA, 16 h; hits give low values | activity change, % at 57.5 µM | 360,000 tested, 4.7% active; in the data active = activity change below about -50%; inconclusive = mostly about -30% to -49%
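Secreted IL-1B measured by AlphaLISA bead assay after 16 h compound exposure of THP-1 cells; compounds (final up to 57.5 uM) added 1 h before LPS (250 ng/mL) and ATP (1.25 mM) stimulation; lower signal means less secretion.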
TDP1 cell noCPT: qHTS for Inhibitors of human tyrosyl-DNA phosphodiesterase 1 (TDP1): qHTS in cells in absence of CPT | DT40 Tdp1-/- hTDP1 cells, no CPT, ATP luminescence, 48 h | Potency, µM (series often up to 46.2 µM), without a hit: at the top dose activity change, negative = growth inhibition, most hits filed as inhibitors | 420,000 tested, 15% active; note: potency is the fitted concentration of half-maximal effect; nearly all actives have a fitted effect of over 55% in size
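Stably hTDP1-transfected Tdp1-null chicken DT40 cells were treated with library compounds minus camptothecin and grown for at least 48 hr at 37 °C, after which cellular ATP was quantified by luminescence.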
HT1080-NT tox: kills 2HG-producing HT-1080-NT fibrosarcoma cells; AID 686970; Potency, µM (titrated, usually from 46.1 µM), inactives show at the highest dose activity, negative = less viability, most hits filed as cytotoxic; 360,000 tested, 1.6% active; HT-1080-NT fibrosarcoma viability, CellTiter-Glo ATP luminescence, 48 h;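 note: NT is the 2HG producing partner of a matched IDH1 knockdown line; potency is the fitted concentration of half-maximal effect; 0% = DMSO-treated cells and -100% = media-only wells without cells; nearly all actives have a fitted effect of over 55% in size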
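Compounds were tested in concentration-response format on HT-1080-NT cells for 48 hours at 37 degrees C. Cell viability came from CellTiter-Glo luminescence; curves were classified by r2, response magnitude and activity.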
Active calls of the source: *; ? = inconclusive; . = not tested or not shown; ! = not active in a repeat; [ ] = another dose, or the depositor's remark. Unless noted, calls come from the whole dose curve; as a rule, active = well fitted curve in the direction sought with a large enough effect; inconclusive = small, poorly fitted or top-dose-only effect, or another doubt; inactive = no such curve, though single readings can be large; an effect the other way counts as inactive or inconclusive. Unless noted, % is set by controls: 0 for no effect and ±100 for the full control effect.

SMILES	HT1080 IDH1KD tx	DT40 TDP1 CPT	IL-1B inflam inh	TDP1 cell noCPT	HT1080-NT tox
O=C(COC(=O)c1ccco1)c1ccccc1	14%	-19%	-12	4%	14%
CCC(C)n1c(SCC(=O)NC2CCS(=O)(=O)C2)nc2ccccc2c1=O (stereo not given)	-15%	-22%	-9	-30%	-3%
O=C(NN=C1CCCCCCCCCCC1)c1cccnc1	5%	1%	35	18%	1%
Cc1ccc(NC(=S)N=Nc2c(O)n(C)c3ccc(S(=O)(=O)N4CCOCC4)cc23)cc1C	?	2.1µM*	19	3.7µM*	-13%
O=C(NCc1ccccn1)C1CCN(C2CCN(Cc3cccc(F)c3)CC2)CC1	-13%	-19%	13	-1%	-14%
CSc1ncccc1C(=O)N1CCCC(CCC(=O)NCc2ccc(F)c(F)c2)C1 (stereo not given)	-7%	?	0	?	-12%
COc1ccc(CN2CCC3(CC2)c2ccccc2[C@@H](NC(=O)c2ccco2)[C@@H]3OC)c(O)c1	.	-8%[9.04 µM]	.	-15%	.
COc1ccccc1C(CNC(=O)c1cccc(S(=O)(=O)N2c3ccccc3CC2C)c1)N(C)C (stereo not given)	-5%	?	-54*	15µM*	?
COc1cccc(CNC(=O)c2ccc(NC(=O)N3CCCCc4ccccc43)cc2)c1	.	?	.	21µM*	.
COc1cccc(C(=O)N2CCN(c3ccccn3)CC2)c1	28%	-15%	-3	-3%	17%
COc1cc(CN2C[C@@H](CO)O[C@@H](n3cnc4c(Nc5ccccc5)ncnc43)C2)cc(OC)c1OC	23%	?	20	?	29%
CC(=O)Nc1ccc2nc(SCCOc3ccccc3Cl)sc2c1	.	?	.	23µM*	.
CC(C)C[C@@H]1O[C@H](CCc2ccccc2)Cc2[nH][nH]c(=O)c21	-11%	?	10	?	-2%
C=CCOC(=O)C1=C(C)NC(SC)=C(C#N)C1c1ccc(OCC)cc1 (stereo not given)	?	?	-75*!	?	?
COC(=O)c1ccccc1NC(=O)C1(c2cccs2)CCOCC1	.	?	.	21µM*	.
CCCCOC(=O)c1cccnc1	-1%	2%	55	-20%	0%
O=C(Nc1ccccc1)c1ccccc1OS(=O)(=O)c1ccccc1	7%	-6%	-20	-30%	0%
COc1ccc(OC)c(CC(=O)Nc2ccc3c(c2)c(=O)n(C)n3Cc2cccc(C(F)(F)F)c2)c1	-6%	29µM*	-15	?	-9%
O=C(Nc1ccc(N2CCN(C(=O)c3ccc(Cl)cc3)CC2)cc1)c1ccc([N+](=O)[O-])o1	2.6µM*	2.9µM*	-107*	1.2µM*	10µM*
CCNC(=S)N1N=C2c3ccccc3CCC2C1c1ccc(F)cc1 (stereo not given)	?	?	14	23µM*	?
Cc1onc(-c2c(Cl)cccc2Cl)c1C(=O)Nc1ccc(N2CCOCC2)cc1	0%	7%	33	2%	11%
Cc1ccc(-c2nnn(CC(=O)N(CC(=O)NC3CCCCC3)c3cnc4ccccc4c3)n2)o1	-7%	8%	-12	-13%	3%
CCC/C(=C1/c2ccccc2C(=O)N1c1ccccc1)c1ccc2[nH]ccc2c1	?	16µM*	49	16µM*	?
Cc1ccc([C@H]2C[C@H](O)[C@@H](n3cc(-c4ccc(F)cc4)nn3)CN2Cc2cccs2)cc1	?	?	1	16µM*	?
COc1ccc(Nc2c(-c3ccco3)nc3ccc(C)cn23)cc1	-2%	-21%	7	-15%	-3%
SMILES	HT1080 IDH1KD tx	DT40 TDP1 CPT	IL-1B inflam inh	TDP1 cell noCPT	HT1080-NT tox
O=C(c1ccccc1)N1CCN(Cc2cccc(Oc3ccccc3)c2)CC1	-1%	?	-15	?	-4%
Cn1c(CCN2CCCC2)nc2cc(NC(=O)COc3ccc(Cl)cc3)ccc21	-23%	?	0	16µM*	-4%
CCn1nc(C)cc1C(=O)Sc1cccc(Cl)c1	?	3.7µM*	-6	4.1µM*	18µM*
CCCCNC(=O)C1CCN(Cc2ccc(OCc3ccccc3)c(OC)c2)CC1	-12%	?	-30	?	-13%
NC1=NC[C@H](c2ccccc2)N1CC1CCCCC1	5%	13µM*	-54*	16µM*	-19%
Clc1ccc2c(N/N=C/c3cccc(Br)c3)ccnc2c1	?	16µM*	-99*	16µM*	?
Cc1c(C(=O)N2CCN(c3ccccn3)CC2)cccc1[N+](=O)[O-]	5%	-8%	-9	4%	12%
NC(=O)c1ccc(-c2nc(-c3ccc4c(c3)OCO4)c(-c3ccccn3)[nH]2)cc1	.	21µM*	.	19µM*	.
C[N+]1(CC(=O)c2ccc(-c3ccccc3)cc2)CCOCC1	.	?	.	-16%	.
CCc1ccc(C(C)NC(=O)C2(C)CC2(Br)Br)cc1 (stereo not given)	-14%	-9%	-61*	-26%	0%
O=C(c1ccco1)N1CCCC(c2nc3c(nnn3Cc3c(Cl)cccc3Cl)c(=O)[nH]2)C1 (stereo not given)	?	?	19	?	-12%
CC(C)(C)NCc1ccccc1OCc1cccs1	-4%	-27%	?	-23%	4%
COc1ccc(CNC(=O)/C=C/c2ccc(S(=O)(=O)N3CCOCC3)cc2)cc1	2%	-16%	0	?	2%
COCCn1c(CN2CCN(C)CC2)nc2c1c(=O)n(C)c(=O)n2C	7%	4%	0	0%	0%
COc1cc(OC)c(NS(=O)(=O)c2cc(-c3cnc(C)o3)ccc2OC)cc1Cl	.	21µM*	.	13µM*	.
NCC1O[C@@H](OC2C(N)CC(N)C(O)C2O[C@@H]2OC(CO)C(O)C2O)C(N)C(O)C1O (stereo not given in full)	.	-29%	.	-1%	.
N=c1n(CCO)c2ccccc2n1CCOc1ccc(F)cc1	.	21µM*	.	-82%	.
COc1ccc(O)c(/C=N/NC(=O)c2c(C)nnn2-c2nonc2N)c1	?	18µM*	38	8.2µM*	?
NC(=O)c1ccc(NC(=O)CCc2nc3ccccc3s2)cc1	1%	1%	30	-6%	10%
O=C(CSc1nnnn1-c1ccc(Cl)cc1)NC(=O)Nc1ccc2c(c1)OCCO2	-10%	-27%	23	1%	0%
O=S1(=O)N[C@@H](Cc2ccccc2)COc2cc(N3CCC[C@@H]3CO)ccc21	?	?	67	16µM*	-8%
NNc1nc2ccc(F)cc2s1	-16%	?	-3	?	-12%
Cc1nc2c(OCc3ccc(OC(F)F)cc3)cccn2c1N(C)C(=O)CCC1CCCC1	?	13µM*	-58*	10µM*	?
CCOc1ccc(C(C(=O)NCC2CCCO2)N(Cc2cccs2)C(=O)c2snc(C(N)=O)c2N)cc1 (stereo not given)	25%	23µM*	9	9.2µM*	-2%

Assay outcomes deposited in PubChem BioAssay by National Center for Advancing Translational Sciences (NCATS).
